STK33 kin inh = human STK33 kinase inhibition | Q9BYT3 | ADP-Glo luminescence, MBP substrate | inhibition, % at 12.5 µM | 27,000 compounds, 0.44% hits | AID 2322; in the data active = inhibition above about 20%; inconclusive = no clear call, values can overlap the other calls
Target sequence (Q9BYT3 whole entry, looked up): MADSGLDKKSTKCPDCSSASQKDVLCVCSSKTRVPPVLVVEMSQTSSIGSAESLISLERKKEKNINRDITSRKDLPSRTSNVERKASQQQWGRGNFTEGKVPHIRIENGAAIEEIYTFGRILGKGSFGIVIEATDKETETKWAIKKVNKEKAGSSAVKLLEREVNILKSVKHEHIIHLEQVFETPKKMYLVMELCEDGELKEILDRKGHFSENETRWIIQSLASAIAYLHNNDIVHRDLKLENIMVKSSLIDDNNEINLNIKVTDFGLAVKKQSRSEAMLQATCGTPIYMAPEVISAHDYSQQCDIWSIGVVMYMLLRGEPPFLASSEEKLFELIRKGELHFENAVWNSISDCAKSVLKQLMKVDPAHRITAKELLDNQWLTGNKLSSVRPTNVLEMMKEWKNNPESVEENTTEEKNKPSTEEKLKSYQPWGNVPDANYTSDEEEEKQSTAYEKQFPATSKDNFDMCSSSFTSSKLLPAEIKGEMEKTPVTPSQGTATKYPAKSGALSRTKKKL
ID4 binder = binders of human ID4 protein | small molecule microarray, Flag-ID4 binding, fluorescence F/B | calls only | 31,000 compounds, 1.2% hits | AID 624137; call rule not given here;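 also: a binder raises fluorescence above local background on the spot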
p53 PUMA act = re-activators of the mutant p53 pathway | SW480 PUMA-promoter luciferase, p53 mutant reactivation | activation, % at 9.98 µM | 28,000 compounds, 1.5% hits; in the data active = activation above about 52%; inconclusive = no clear call, values can overlap the other calls
The depositor's hits bear a star; i = inactive; ? = inconclusive; . = not tested or not shown; + = active, no number. Rows were chosen to be rich in hits. Some 2% of all compounds tested hit in one or more screens of this group.

SMILES	STK33 kin inh	ID4 binder	p53 PUMA act
C[C@@H]1CN([C@@H](C)CO)S(=O)(=O)c2ccc(C3=CCCC3)cc2O[C@@H]1CN(C)C(=O)Nc1ccc2c(c1)OCO2	.	i	.
Cc1cc(C)c2oc(-c3ccc(NC(=O)COc4ccc(Br)cc4)cc3O)nc2c1	0	.	.
Cn1c(SCC(=O)Nc2c(F)cc(F)cc2Br)nnc1-c1ccco1	0	+	8
Cc1c(Cl)cccc1N(CC(=O)Nc1ccc(I)cc1)S(C)(=O)=O	-2	i	8
Cc1[nH]c2ccccc2c1C(=O)CSc1nc2ccccc2[nH]1	1	i	62*
Cc1ccc(-c2nc3ccccc3s2)cc1NC(=O)COc1ccccc1	7	i	54*
Cc1sc2ncn(CC(=O)NCc3ccco3)c(=O)c2c1-c1ccc(Cl)cc1	3	i	-4
COc1ccc(-c2cc(=O)c3ccccc3o2)cc1	8	i	43
O=C1c2cccc(O)c2C(=O)c2c(O)cccc21	27*	i	11
C[C@H](CO)N1C[C@H](C)[C@@H](CN(C)C(=O)Nc2cccc3ccccc23)Oc2ccc(NC(=O)CCCN(C)C)cc2C1=O	.	+	6
COc1ccc(NS(=O)(=O)c2ccccc2)cc1CN1C(=O)c2ccccc2C1=O	-1	i	0
COc1ccc(-c2nc3cc(C(C)C)ccc3o2)cc1NC(=O)COc1ccc(C)cc1	-3	i	64*
COc1cccc(S(=O)(=O)N2CCCC2C(=O)O)c1 (centres undefined)	-5	i	3
COc1cc(NC(=O)C(C)Oc2ccc(Cl)cc2Cl)c(C(=O)O)cc1OC (centres undefined)	-1	i	-8
Cc1cc(SCC(=O)Nc2ccc(SC(F)F)cc2)nc2ccccc12	1	i	-5
Cc1ccc(-c2cc(C(=O)Nc3cc(C)nn3-c3ccccc3)no2)cc1	1	i	13
Cc1csc(SCC(=O)Nc2ccc3c(c2)OCCO3)n1	-1	i	61*
CC(C)n1c2ccccc2c2nnc(SCC(=O)N3c4ccccc4Sc4ccccc43)nc21	3	i	-14
O=c1cc(-c2ccccc2)n(-c2ccccc2)cn1	-5	.	.
O=C(NC1=NCCS1)c1cc2ccccc2o1	3	.	.
CCC(=O)Nc1ccc(Cl)c(NC(=O)COc2ccc(Br)cc2)c1	0	i	18
CCC1C(=O)O[C@]23C=C[C@@H]4C(C(=O)O)=CO[C@H](OC12)[C@@H]43 (some centres undefined)	-1	i	.
C[C@H](CO)N1C[C@H](C)[C@H](CN(C)C(=O)c2cccc(F)c2)Oc2ncc(-c3ccccc3)cc2C1=O	.	+	.
C[C@@H]1CN([C@H](C)CO)C(=O)c2cc(NC(=O)CCCN(C)C)ccc2O[C@@H]1CN(C)C(=O)Nc1ccccc1	.	+	9
C/C=C/C(O)C(C)CC(C)C(OC(=O)CCC(=O)O)C(C)/C=C/C=C/C=C(\C)C(=O)O (centres undefined)	-5	.	.
SMILES	STK33 kin inh	ID4 binder	p53 PUMA act
Cn1c(Cc2cccc3ccccc23)nnc1SCc1ccccc1C#N	-3	i	-1
CC12CCCCC1(O)N(O)C(C(=O)c1ccccc1)=N2 (centres undefined)	.	i	-6
[N-]=C=N[n+]1ccc2ccccc2c1C(=O)c1ccc(Cl)cc1	0	.	.
Cn1c(SCC(=O)Nc2ccc(F)cc2)nnc1-c1ccc([N+](=O)[O-])cc1	27*	i	-1
Cc1ccn2cc(-c3cccc(NS(=O)(=O)c4cccc([N+](=O)[O-])c4)c3)nc2c1	2	i	170*
Cc1cc(C)c2c(=O)[nH]c(SCC(=O)c3ccccc3)nc2n1	-1	i	-8
